Inconclusive results are not listed. The source made the active and inactive calls. Unless noted, calls come from the whole dose curve; as a rule, active = well fitted curve in the direction sought with a large enough effect; inconclusive = small, poorly fitted or top-dose-only effect, or another doubt; inactive = no such curve, though single readings can be large; an effect the other way counts as inactive or inconclusive.
Experiments:
[1] = tested on: NIH3T3; assay: qHTS assay to identify novel small-molecules to repurpose for Merkel cell carcinoma treatment (AID 1296009); conditions: MCC and control cell lines, CellTiter-Glo viability, 72 h; at 44.8 µM (top of the series) unless noted; note: nearly all actives have a fitted effect of over 60% in size
Procedure, shortened: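 CellTiter-Glo luminescence after 72 hr compound exposure at 37 degree celsius gave cell viability. Libraries NPC and MIPE were run as 8- and 11-point dose responses; RLUs normalized to DMSO (negative) and no-cell (cytotoxicity) controls.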

[2] = tested on: C33A; assay: Primary qHTS to identify gynecologic anti-cancer compounds using libraries of approved drugs and bioactive compounds (AID 1345084); conditions: Gynecologic cancer cell panel viability, ATPlite luminescence, 48 h; series mostly up to 57.5 µM; note: % is set by controls: 0 for no effect and ±100 for the full control effect; nearly all actives have a fitted effect of over 55% in size
Procedure, shortened: (§1)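 ATP-based viability (ATPlite), 1,000 cells/well, 16 h pre-incubation, 48 h compound at 37 C, 5% CO2, 15 min RT before read.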

[3] = tested on: CAOV3; assay: as above; conditions: Gynecologic cancer cell panel viability, ATPlite luminescence, 48 h; series mostly up to 57.5 µM
Procedure, shortened: as §1

[4] = tested on: CASKI; assay: as above; conditions: Gynecologic cancer cell panel viability, ATPlite luminescence, 48 h; series mostly up to 57.5 µM
Procedure, shortened: as §1

[5] = tested on: Es-2; assay: as above; conditions: Gynecologic cancer cell panel viability, ATPlite luminescence, 48 h; series mostly up to 57.5 µM
Procedure, shortened: as §1

[6] = tested on: HeLa; assay: as above; conditions: Gynecologic cancer cell panel viability, ATPlite luminescence, 48 h; series mostly up to 57.5 µM
Procedure, shortened: as §1

[7] = tested on: Hek293T; assay: as above; conditions: Gynecologic cancer cell panel viability, ATPlite luminescence, 48 h, control line for the selectivity index; series mostly up to 57.5 µM
Procedure, shortened: as §1

[8] = tested on: JEG-3; assay: as above; conditions: Gynecologic cancer cell panel viability, ATPlite luminescence, 48 h; series mostly up to 57.5 µM
Procedure, shortened: as §1

[9] = tested on: OV90; assay: as above; conditions: Gynecologic cancer cell panel viability, ATPlite luminescence, 48 h; series mostly up to 57.5 µM
Procedure, shortened: as §1

[10] = tested on: SKOV3; assay: as above; conditions: Gynecologic cancer cell panel viability, ATPlite luminescence, 48 h; series mostly up to 57.5 µM
Procedure, shortened: as §1

[11] = tested on: Tov-21-G; assay: as above; conditions: Gynecologic cancer cell panel viability, ATPlite luminescence, 48 h; series mostly up to 57.5 µM
Procedure, shortened: as §1

[12] = tested on: Tov112D; assay: as above; conditions: Gynecologic cancer cell panel viability, ATPlite luminescence, 48 h; series mostly up to 57.5 µM
Procedure, shortened: as §1

[13] = tested on: PA-1; assay: as above; conditions: Gynecologic cancer cell panel viability, ATPlite luminescence, 48 h; series mostly up to 57.5 µM
Procedure, shortened: as §1

[14] = target: Nuclear receptor subfamily 1 group I member 2 (Rattus norvegicus) (UniProt Q9R1A7); assay: qHTS assay for small molecule activators of the rat pregnane X receptor (rPXR) signaling pathway (AID 651751; call rule not given here; note: 0% is about no effect); conditions: rPXR reporter cells, luciferase (One-Glo), 24 h
[15] = qHTS assay for small molecule activators of the human pregnane X receptor (PXR) signaling pathway (AID 720659; call rule not given here; note: 0% is about no effect)

Sequence of Nuclear receptor subfamily 1 group I member 2 (Rattus norvegicus) (Q9R1A7 whole entry, looked up): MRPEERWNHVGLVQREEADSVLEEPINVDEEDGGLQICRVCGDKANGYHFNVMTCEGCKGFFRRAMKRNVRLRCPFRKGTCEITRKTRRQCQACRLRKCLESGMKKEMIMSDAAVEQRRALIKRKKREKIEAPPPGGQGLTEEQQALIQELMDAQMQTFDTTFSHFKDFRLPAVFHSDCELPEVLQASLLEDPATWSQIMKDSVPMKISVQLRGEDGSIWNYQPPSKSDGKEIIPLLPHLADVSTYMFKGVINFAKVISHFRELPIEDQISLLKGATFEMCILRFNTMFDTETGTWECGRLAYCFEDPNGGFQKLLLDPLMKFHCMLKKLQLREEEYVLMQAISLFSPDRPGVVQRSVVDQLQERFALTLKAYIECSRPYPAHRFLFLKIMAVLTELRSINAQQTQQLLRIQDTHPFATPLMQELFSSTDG

COc1cc(/C=C/CO[C@@H]2O[C@H](CO)[C@@H](O)[C@H](O)[C@H]2O)cc(OC)c1O[C@@H]1O[C@H](CO)[C@@H](O)[C@H](O)[C@H]1O
inactive: outcome [1] inactive [at 17.4 µM] | Potency [2] | Potency [3] | outcome [4] | Potency [5] | Potency [6] | Potency [7] | Potency [8] | Potency [9] | Potency [10] | Potency [11] | Potency [12]

Cc1ccccc1-n1nc(-c2c(-c3ccc(F)cc3)nn3c2NC[C@@H](CO)C3)ccc1=O
inactive: outcome [1] | Potency [2] | Potency [3] | outcome [4] | Potency [5] | Potency [7] | Potency [8] | Potency [9] | Potency [13] | Potency [10] | Potency [11] | Potency [12]

Cc1onc(-c2ccccc2Cl)c1C(=O)N(C)c1ccc(Cl)cc1
inactive: outcome [1] | Potency [2] | Potency [3] | outcome [4] | Potency [5] | Potency [6] | Potency [7] | Potency [8] | Potency [9] | Potency [10] | Potency [11] | Potency [12]

O=C(O)c1ccnc2cc(-c3nc4ccccc4n3CCN3CCCCC3)sc12
inactive: outcome [1] | Potency [2] | Potency [3] | outcome [4] | Potency [5] | Potency [6] | Potency [7] | Potency [8] | Potency [9] | Potency [13] | Potency [11] | Potency [12]

COc1ccc(CCC(=O)c2c(O)cc(O[C@@H]3O[C@H](CO)[C@@H](O)[C@H](O)[C@H]3O[C@@H]3O[C@@H](C)[C@H](O)[C@@H](O)[C@H]3O)cc2O)cc1O
inactive: outcome [1] | Potency [2] | Potency [3] | outcome [4] | Potency [5] | Potency [6] | Potency [7] | Potency [8] | Potency [13] | Potency [10] | Potency [11] | Potency [12] | max response [14] -0.0245% | outcome [15]

CCC(C)/C=C(C)/C=C/C1=CC2=C(Cl)C(=O)C(C)(OC(C)=O)C(=O)C2=CN1C(CCC(=O)O)C(=O)O (stereo not given)
inactive: outcome [1] inactive [at 17.4 µM] | Potency [2] | Potency [3] | outcome [4] | Potency [5] | Potency [6] | Potency [8] | Potency [9] | Potency [13] | Potency [10] | Potency [11] | Potency [12]

Nc1nc2c(nc(Sc3ccc(Cl)cc3)n2[C@@H]2O[C@@H]3COP(=O)(O)O[C@H]3[C@H]2O)c(=O)[nH]1
inactive: outcome [1] | Potency [2] | Potency [3] | outcome [4] | Potency [5] | Potency [6] | Potency [7] | Potency [8] | Potency [9] | Potency [13] | Potency [11] | Potency [12]

NC1(c2ccc(NC(=O)c3ccnc(-c4cc(C(=O)O)ccn4)c3)cc2)CC1
inactive: outcome [1] | Potency [2] | Potency [3] | outcome [4] | Potency [5] | Potency [6] | Potency [7] | Potency [8] | Potency [9] | Potency [10] | Potency [11] | Potency [12]

CC1=C[C@@H]2[C@H]3[C@@H]4O[C@@](C)(CC[C@H]4O)[C@H]3CC(=O)[C@]23C(=O)N[C@@H](CC(C)C)[C@@H]3[C@@H]1C
inactive: outcome [1] | Potency [2] | Potency [3] | outcome [4] | Potency [5] | Potency [6] | Potency [7] | Potency [8] | Potency [9] | Potency [13] | Potency [11] | Potency [12]

CC(=O)O[C@@H](C[C@@H]1C=C(C)C(=O)O1)[C@H](C)[C@H]1CCC2[C@@]3(C)CC[C@H](O[C@@H]4O[C@H](CO)[C@@H](O)[C@H](O)[C@H]4O[C@@H]4O[C@@H](C)[C@H](O)[C@@H](O)[C@H]4O)C(C)(C)C3CC[C@@]2(C)[C@@]12COC(=O)C2 (stereo not given in full)
inactive: outcome [1] inactive [at 9.27 µM] | activity change, negative = cytotoxicity [2] 13.5% [at 11.6 µM] | activity change, negative = cytotoxicity [3] 4.91% [at 11.6 µM] | activity change, negative = cytotoxicity [4] 4.88% [at 11.6 µM] | activity change, negative = cytotoxicity [5] 8.74% [at 11.6 µM] | activity change, negative = cytotoxicity [6] 5.41% [at 11.6 µM] | activity change, negative = cytotoxicity [7] 15.9% [at 11.6 µM] | activity change, negative = cytotoxicity [8] -9.52% [at 11.6 µM] | activity change, negative = cytotoxicity [9] 15.4% [at 11.6 µM] | activity change, negative = cytotoxicity [10] 14.4% [at 11.6 µM] | activity change, negative = cytotoxicity [11] 2.35% [at 11.6 µM] | activity change, negative = cytotoxicity [12] 13.8% [at 11.6 µM]

COc1cc(C2CC(=O)Nc3c2cc(Br)c2ccccc32)cc(OC)c1OC (stereo not given)
inactive: outcome [1] | Potency [2] | Potency [3] | outcome [4] | Potency [5] | Potency [6] | Potency [7] | Potency [8] | Potency [9] | Potency [13] | Potency [11] | Potency [12]

C[C@]1(O)CC[C@@H]2C(C(=O)O)=CO[C@@H](O[C@@H]3O[C@H](COC(=O)/C=C/c4ccc(O)c(O)c4)[C@@H](O)[C@H](O)[C@H]3O)[C@@H]21
inactive: outcome [1] inactive [at 17.4 µM] | Potency [2] | Potency [3] | outcome [4] | Potency [5] | Potency [6] | Potency [7] | Potency [8] | Potency [9] | Potency [13] | Potency [11] | Potency [12]

C=C1[C@H](OC(C)=O)[C@H]2[C@@H](OC(C)=O)C(C)C[C@]2(OC(C)=O)C(=O)[C@H](C)/C=C/C(C)(C)C(=O)[C@H](OC(=O)C(C)C)[C@H]1OC(C)=O (stereo not given in full)
inactive: outcome [1] inactive [at 17.4 µM] | Potency [2] | Potency [3] | outcome [4] | Potency [5] | Potency [7] | Potency [8] | Potency [9] | Potency [13] | Potency [10] | Potency [11] | Potency [12]

Fc1cccc(CN(C2=NCCN2)c2c(Cl)cccc2Cl)c1
inactive: outcome [1] | Potency [2] | outcome [4] | Potency [5] | Potency [6] | Potency [7] | Potency [8] | Potency [9] | Potency [13] | Potency [10] | Potency [11] | Potency [12]

CC1(C)CC[C@]2(C(=O)O)CC[C@]3(C)C(=CCC4[C@@]5(C)C[C@@H](O)[C@H](O)[C@](C)(CO)C5CC[C@]43C)[C@@H]2[C@@H]1O (stereo not given in full)
inactive: outcome [1] inactive [at 17.4 µM] | outcome [4] | Potency [7] | Potency [9]

O=C(O)CC(CCc1ccccc1)OC1OC(CO)C(O)C(O)C1O (stereo not given)
inactive: outcome [1] | Potency [2] | outcome [4] | Potency [5] | Potency [6] | Potency [8] | Potency [9] | Potency [13] | Potency [10] | Potency [11] | Potency [12]
